Laboratory results published in the supplement of paper PMC7595190.

Test system: MV4-11
Assay: CellTox Green cytotoxicity fluorescence relative to DMSO vehicle (fold of vehicle RFU); higher = more cell death (loss of membrane integrity), active = 2 or more
Experimental: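 Paediatric AML cell lines (MV4-11, CMK, Kasumi-1; 4x10^4 cells/well, 96-well) treated with single compounds from the Selleckchem apoptosis library at 0.01, 0.1 and 1 µM. Cytotoxicity was read with CellTox Green (RFU, Ex 485/Em 520) at 24, 48 and 72 h and normalised to the 0.1% DMSO vehicle. Normalised RFU >= 2 was taken as a successful, cell-killing treatment.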

Measured: CellTox Green cytotoxicity fluorescence

Cn1c(COP(=O)(NCCBr)NCCBr)cnc1[N+](=O)[O-]
inactive: 0.01 µM, 24 h 0.981 | 0.01 µM, 48 h 0.971 | 0.01 µM, 72 h 0.974 | 0.1 µM, 24 h 0.97 | 0.1 µM, 48 h 0.983 | 0.1 µM, 72 h 1.04 | 1 µM, 24 h 0.97 | 1 µM, 48 h 1.38
active: 1 µM, 72 h 2.79

COc1ccc2c(c1)/C(=C/c1cnc[nH]1)C(=O)N2
inactive: 0.01 µM, 24 h 0.929 | 0.01 µM, 48 h 0.92 | 0.01 µM, 72 h 0.921 | 0.1 µM, 24 h 0.92 | 0.1 µM, 48 h 0.94 | 0.1 µM, 72 h 0.941 | 1 µM, 24 h 0.987 | 1 µM, 48 h 1.03 | 1 µM, 72 h 1.05

CC[C@H](C)[C@@H]([C@@H](CC(=O)N1CCC[C@H]1[C@H](OC)[C@@H](C)C(=O)N[C@H](C)[C@@H](O)c1ccccc1)OC)N(C)C(=O)[C@@H](NC(=O)[C@@H](NC)C(C)C)C(C)C [Monomethyl auristatin E]
active: 0.01 µM, 48 h 2.42 | 0.01 µM, 72 h 2.81 | 0.1 µM, 48 h 2.48 | 0.1 µM, 72 h 2.73 | 1 µM, 48 h 2.5 | 1 µM, 72 h 2.74
inactive: 0.01 µM, 24 h 1.19 | 0.1 µM, 24 h 1.3 | 1 µM, 24 h 1.58

CN[C@@H]1C[C@H]2O[C@@](C)([C@@H]1OC)n1c3ccccc3c3c4c(c5c6ccccc6n2c5c31)C(=O)NC4 [Staurosporine]
active: 1 µM, 48 h 2.34 | 1 µM, 72 h 2.42
inactive: 0.01 µM, 24 h 0.985 | 0.01 µM, 48 h 1.41 | 0.01 µM, 72 h 1.83 | 0.1 µM, 24 h 1.01 | 0.1 µM, 48 h 1.48 | 0.1 µM, 72 h 1.96 | 1 µM, 24 h 1.36

O=c1[nH]c2ccccc2n1C1CCN(Cc2ccc(-c3[nH]c4cc5ncnc5cc4nc3-c3ccccc3)cc2)CC1
inactive: 0.01 µM, 24 h 1 | 0.01 µM, 48 h 0.995 | 0.01 µM, 72 h 0.956 | 0.1 µM, 24 h 1 | 0.1 µM, 48 h 0.999 | 0.1 µM, 72 h 0.993 | 1 µM, 24 h 1.04 | 1 µM, 48 h 1.1 | 1 µM, 72 h 1.21
